HPGD inh: inhibitors of human 15-hydroxyprostaglandin dehydrogenase (HPGD). P15428. purified HPGD, NADH fluorescence kinetic, PGE2 substrate. Potency, µM, inactives show top-dose activity change, negative = inhibition, hits mostly inhibitors. 150,000 compounds, 4.3% hits; further: potency means the concentration at half of the fitted maximal effect
Target sequence (P15428 whole entry, looked up): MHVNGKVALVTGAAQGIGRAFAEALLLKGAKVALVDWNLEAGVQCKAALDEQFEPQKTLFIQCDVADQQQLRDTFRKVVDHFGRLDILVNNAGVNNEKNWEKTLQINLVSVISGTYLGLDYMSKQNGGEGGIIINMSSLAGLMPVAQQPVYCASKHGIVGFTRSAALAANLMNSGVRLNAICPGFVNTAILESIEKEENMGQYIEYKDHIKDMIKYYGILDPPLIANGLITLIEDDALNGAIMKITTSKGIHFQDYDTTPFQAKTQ
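20 nM HPGD preincubated 15 min at room temperature with compound in 50 mM Tris-HCl pH 8, 0.01% Tween 20. Started with 1 mM NAD+ and 30 uM prostaglandin E2; NADH fluorescence (360/450 nm) read 5 times over 30-s intervals, last minus first.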
PNC assembly inh: perinucleolar compartment assembly inhibition. PC3M PTB-GFP, PNC prevalence imaging, 16 h; stronger effect = lower value. activity change (PNC), negative = inhibition, % at 10 µM. 140,000 compounds, 3.1% hits. AID 2417;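 active means readout at or below -70, meaning at least 70% loss of cells showing the perinucleolar compartment, a nuclear body marking cancer cells; inconclusive means readout between -30 and a set limit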;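 further: plate controls were DMSO wells for no effect and camptothecin positive control wells for full effect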
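Read-out is percentage of cells bearing a perinucleolar compartment, from automated 20x imaging of fixed, Hoechst-stained PC3M PTB-GFP cells. Cells were seeded 4 h, then exposed 16 h to compound (23 nl of library stock) in duplicate plates.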
ALDH1A1 block: blocks purified human ALDH1A1 activity. AID 1030. Purified ALDH1A1, NADH fluorescence, propionaldehyde substrate. Potency, µM (doses to about 75.3 µM), for the others: top-dose activity, negative = inhibition, usual class: inhibitors. P00352. 220,000 compounds, 7.3% hits;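 further: potency means the concentration at half of the fitted maximal effect; plate controls were no enzyme wells and a reference inhibitor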
Lamin A splicing: modulators of lamin A splicing; HeLa LMNA splicing GFP/RFP minigene ratio, 48 h; Potency, µM (doses to about 46.1 µM), inactives show top-dose ratio change, negative = inhibition, most hits filed as inhibitors; 200,000 compounds, 0.01% hits; AID 1487; active means well fitted inhibition curve with a large enough effect in the signal ratio, with a control signal flat, not every such curve was filed as active; inconclusive means small, poorly fitted or top-dose-only effect, or effect the other way, or a change in a side signal; the % refers to the signal ratio; further: potency means the concentration at half of the fitted maximal effect
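Read-out is the ratio of GFP to DsRed2 object intensity, acquired by 488 nm laser-scanning cytometry on HeLa lamin A-EGFP minigene reporter cells. Compound incubation 48 hrs at 37 °C in Opti-MEM with 2% FBS; DMSO 0.5% final.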
KinaseGlo FLuc: counter-screen: inhibitors of Kinase-Glo firefly luciferase | Kinase-Glo luciferase, ATP luminescence, 8 min | Potency, µM (doses to about 38.3 µM), without a hit: at the highest dose activity change, negative = inhibition, usual class: inhibitors | AID 1379 | 200,000 compounds, 0.28% hits | Q27757; active means well fitted inhibition curve with a large enough effect; inconclusive means small, poorly fitted or top-dose-only effect; further: potency means the concentration at half of the fitted maximal effect; nearly all actives have a fitted effect of over 60% in size
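Recombinant Kinase-Glo luciferase, 10 uM ATP (linear range), luciferin; imidazole pH 7.2 / KCl / MgCl2 / Tween / BSA buffer; 8 min RT; luminescence.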
* = called active by the depositor; i = inactive; ? = inconclusive; nt = no result given; [ ] = remark or other dose. A selection: hits, their analogues and other compounds. The true share with any hit is near 10%. Unless noted, the call rests on the fitted dose curve; in most records, active means well fitted inhibition curve with a large enough effect (not every such curve was filed as active); inconclusive means small, poorly fitted or top-dose-only effect, or another doubt; inactive means no such curve, though single readings can be large or run the other way. Unless noted, on the % scale 0 is the no-effect control and ±100 the full control effect.

SMILES	HPGD inh	PNC assembly inh	ALDH1A1 block	Lamin A splicing	KinaseGlo FLuc
COc1ccc2c(c1OC)C(=O)N1c3ccccc3N=C(c3ccc([N+](=O)[O-])cc3)CC21 (stereo not given)	35µM*	41	10µM*	-13%	1%
Cc1ccc(S(=O)(=O)N/N=C/c2cccc([N+](=O)[O-])c2)cc1	-3%	?	?	?	4%
O=C(CSc1cccc[n+]1[O-])NCC1CCCCC1	nt	nt	1%	nt	0%
CCc1ccc(NC(=O)c2cc(S(=O)(=O)N3CCCC3)ccc2F)cc1	nt	nt	nt	-18%[46 µM]	nt
Cc1ccc(NC(=O)CC2SC(=O)N(c3ccccc3)C2=O)cc1 (stereo not given)	-30%	43	10µM*	-18%	2%
CCCn1c(-c2ccc(F)cc2)nc2c(NCCN(C)C)nc(C)nc21	?	nt	?	nt	-2%
c1ccc(OCc2nn3c(-c4cccnc4)nnc3s2)cc1	?	11	-15%	1%	-2%
COc1ccc(S(=O)(=O)Nc2ccc(S(=O)(=O)N3CCCC3)cc2)cc1	-5%	39	0.089µM*	-4%	8%
COc1cc(CNC(=O)CSCc2nc3cccnc3n2C2CCCCC2)cc(OC)c1OC	nt	nt	nt	3%[46 µM]	nt
COc1ccc(CN(Cc2ccco2)c2cnc(S(C)(=O)=O)nc2C(=O)Nc2ccc(C)c(C)c2)cc1	nt	nt	nt	-6%[46 µM]	nt
O=C(Nc1ccccc1N1CCCCC1)c1ccc(-c2ccc(Cl)cc2)o1	?	-82*	i	?	-2%
CC1=CN2C(=N)/C(=C/c3ccco3)C(=O)N=C2S1	-21%	-14	13µM*	?	-23%
COc1ccc(C2CC(=O)C3=C(C2)Nc2ccccc2N(C(=O)C2CC2)C3c2cccnc2)cc1OC (stereo not given)	-21%	?	14µM*	-1%	1%
O=C(CNC(=O)/C=C/c1ccccc1)N=Nc1c(O)n(Cc2ccccc2)c2ccccc12	-12%	-8	3.5µM*	-7%	6%
Cc1nn(CCC(=O)NNC(=S)NCC(C)C)c(C)c1Br	-5%	-112*	9%	-16%	-3%
Cc1ccc(C(=O)CSC2=C(C#N)C(c3ccco3)C3=C(CC(C)(C)CC3=O)N2)cc1 (stereo not given)	-10%	-4	13µM*	?	-2%
C=CCn1c(-c2csc3ccccc23)n[nH]c1=S	-17%	9	-13%	-6%	-2%
O=C1OC(/C=C/c2ccc(Cl)cc2)=NC/1=C/c1ccco1	-10%	-30	2µM*	-13%	-3%
Cc1ccccc1C(=O)NC(=S)Nc1ccc(S(=O)(=O)N2CCOCC2)cc1	-8%	?	?	-9%	3%
Cc1cc2ncc(C(=O)Nc3ccsc3C(=O)O)c(C)n2n1	nt	nt	14µM*	nt	2%
Clc1ccc(N2CCN(c3cnc4ccccc4n3)CC2)cc1	-25%	-25	-7%	-24%	-1%
C=CCN1C(=CCO)[C@H]2C[C@H]3[C@@H]1CC[C@@]31c3ccccc3N3C=C4[C@@H]5N(/C=C/2[C@H]31)c1ccccc1[C@]51CC[C@H]2[C@H]1C[C@@H]4/C(=C/CO)N2CC=C	3%	nt	-2%[20.9 µM]	?	-1%[17.1 µM]
Cn1cnnc1SCC(=O)Nc1ccc2nc(SCc3ccccc3)sc2c1	?	-1	3.5µM*	11%	2%
N[C@@H](Cc1cccnn1)C(=O)O	-1%	nt	2%[13.5 µM]	nt	0%[7.66 µM]
O=C(NCC(c1cccnc1)N1CCc2ccccc2C1)c1ccc(F)c(F)c1 (stereo not given)	nt	nt	nt	-3%[46 µM]	nt
SMILES	HPGD inh	PNC assembly inh	ALDH1A1 block	Lamin A splicing	KinaseGlo FLuc
Cc1cccc2cc(CN(C(=O)c3cnccn3)C3CCCCC3)c(Cl)nc12	-15%	18	-5%	-10%	3%
Cc1ccc(C(=O)CN2/C(=C(\O)c3ccccc3)C(=O)c3ccccc3S2(=O)=O)c(C)c1	-22%	17	2.8µM*	?	2%
CCCCSc1nc2c(c(=O)[nH]1)CCC2	28µM*	35	-12%	5%	-6%
CCOC(=O)C1=C(O)/C(=C\c2ccc(CNC(=O)C(=O)Nc3ccccc3)o2)N=C1C	32µM*	?	11µM*	?	-6%
S=C(NCc1ccc(Cl)cc1)Nc1ccc(Cl)cc1Cl	-2%	-12	6%	15%	-2%
C[C@H](NC(=O)c1nc[nH]c1C(=O)N[C@@H](Cc1ccccc1)C(=O)OC(C)(C)C)c1ccccc1	nt	nt	18µM*	nt	nt
CCC1(C(=O)O)NC(c2cc(OC)ccc2O)C2C(=O)N(Cc3ccccc3)C(=O)C21 (stereo not given)	-1%	34	9%	1%	-3%
CC(C)Cn1c(-c2ccccc2F)n[nH]c1=S	-24%	16	-12%	0%	2%
CC(C)c1nnc(NC(=O)c2cccc(NC(=O)C(F)(F)F)c2)s1	nt	nt	22µM*	-8%[46 µM]	4%
CC[N+](C)(CC)CCN1C(=O)c2ccccc2S1(=O)=O	-3%	nt	26%[13.5 µM]	nt	-3%[7.66 µM]
Cc1ccccc1Nc1nc(N)nc(CSc2nnnn2-c2ccccc2)n1	-14%	-25	13µM*	2%	-3%
CCOC(=O)c1ccc(Nc2ncnc3nc[nH]c23)cc1	?	-20	-14%	0%	-7%
Cc1cc(SCC(=O)N/N=C/c2ccc(O)cc2O)c(C)cc1Br	20µM*	?	-7%	?	-3%
CCS(=O)(=O)N1CCN(C(=O)c2ccc(-c3ccccc3)cc2)CC1	-9%	-25	-9%	?	-4%
COc1ccc(N2CCN(C(=O)c3c(C)oc4ncn(CC(C)C)c(=O)c34)CC2)cc1	nt	nt	nt	10%[46 µM]	nt
O=C(Nc1ccc(S(=O)(=O)N2CCc3ccccc3C2)cc1)C1CCCO1 (stereo not given)	-21%	-18	-4%	?	0%
Cc1cc(C)cc(-n2c(C)cc(/C=N/NC(=O)c3ccncc3)c2C)c1	nt	nt	?	-8%[46 µM]	5%
Cc1cc(C(=O)Nc2ccccc2C(=O)O)ccc1NC(=O)COc1cccc([N+](=O)[O-])c1	nt	nt	?	?	1%
CCc1c(C(=O)Nc2ccccc2)c(C)[nH]c(=S)c1C#N	20µM*	-3	3.5µM*	10%	3%
CCc1ccc(NC(=O)c2ccc(CN3CC(=O)N4CCCCC4C3=O)cc2)cc1 (stereo not given)	nt	nt	nt	-9%[46 µM]	nt
CCn1nnnc1SCC(=O)Nc1nc(-c2cccs2)cs1	-18%	?	3.2µM*	-10%	0%
Cc1ccc(Cl)cc1N1CCN(C(=O)c2ccc(NC(=O)c3nsc4ccccc34)cc2)CC1	nt	nt	nt	-3%[46 µM]	nt
CN(C)C(=O)CSc1nnc2sc3ccccc3n12	-11%	2	-7%	0%	0%
COC(=O)c1ccc(C)c(NC(=O)CCc2ccc(OC)cc2)c1	-27%	-7	20µM*	-3%	5%

From PubChem
